# PP1 inh = PP1-alpha phosphatase inhibitors, primary screen, counter-screen for PP5 inhibitor project, biochemical, fluorescence, OMFP substrate, single point | 0.9% of 320,000 active | AID 2235, 2010 | purified PP1alpha | Serine/threonine-protein phosphatase PP1-alpha catalytic subunit (Homo sapiens), P62136 | inhibition, % at 6.7 µM;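 active = inhibition above the mean inhibition of all tested compounds plus 3 SD, computed separately for each screening campaign, cut at about 15% in these data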
# STK33 inh = inhibitors of purified STK33 kinase, primary screen, biochemical, ADP-Glo luminescence, homogeneous, cell-free. Serine/threonine-protein kinase 33 (Homo sapiens), Q9BYT3. MBP phosphorylation. inhibition, % at 10 µM. 0.073% of 320,000 active. AID 2661, 2010;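 active = inhibition at or above 25%, using the most active replicate where run in duplicate; inactive = inhibition below 25%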
# DYRK1A inh = rat Dyrk1A kinase inhibitors, primary screen, biochemical, single point, plate reader; Dual specificity tyrosine-phosphorylation-regulated kinase 1A (Rattus norvegicus), Q63470; ADP-Glo luminescence, NFATc1 peptide; inhibition, % at 12.5 µM; 0.43% of 310,000 active; AID 504441, 2011; in the data active = inhibition above about 50%;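 also: plate controls were vehicle with enzyme for no effect and no enzyme for full effect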
# HIF act = HIF pathway transcriptional activators, primary screen, cell-based, U2OS HRE-luciferase, luminescence; U2OS HRE-luciferase reporter; normalized: DMSO 0%, desferrioxamine 100%; activation, % at 7.5 µM (by protocol); 0.32% of 300,000 active; AID 1910, 2009;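 active = mean activation of at least 10% of the iron chelator positive control signal, with at least half of replicates also reaching 10%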
# PP5 inh = PP5 phosphatase inhibitors, primary screen, biochemical, fluorescence; purified PP5c, OMFP substrate fluorescence; Serine/threonine-protein phosphatase 5 (Homo sapiens), P53041; AID 1987, 2009; 0.18% of 320,000 active; inhibition, % at 6.7 µM;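 active = inhibition above the campaign's mean inhibition across all tested compounds plus 3 SD, cut at about 9.5% in these data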;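 also: 0% = DMSO only and 100% = 100 µM cantharidin control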
# Target sequence (P53041 whole entry, looked up): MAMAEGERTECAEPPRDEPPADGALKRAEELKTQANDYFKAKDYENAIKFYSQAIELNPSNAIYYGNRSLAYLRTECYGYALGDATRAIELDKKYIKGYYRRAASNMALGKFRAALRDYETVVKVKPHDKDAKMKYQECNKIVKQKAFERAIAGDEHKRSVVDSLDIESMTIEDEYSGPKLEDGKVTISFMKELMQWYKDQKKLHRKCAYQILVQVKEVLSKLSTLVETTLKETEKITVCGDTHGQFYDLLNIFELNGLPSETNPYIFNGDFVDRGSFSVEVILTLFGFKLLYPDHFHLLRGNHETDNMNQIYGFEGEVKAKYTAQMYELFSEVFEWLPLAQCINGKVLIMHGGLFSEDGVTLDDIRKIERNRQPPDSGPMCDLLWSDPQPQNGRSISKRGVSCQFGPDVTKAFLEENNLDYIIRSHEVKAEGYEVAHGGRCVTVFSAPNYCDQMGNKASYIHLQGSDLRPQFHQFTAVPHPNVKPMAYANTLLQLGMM
# PP1 confirm = PP1 phosphatase inhibitors, confirmation, biochemical, fluorescence, OMFP substrate, triplicate. shares compounds with PP1 inh. purified PP1alpha. inhibition, % at 6.7 µM. 52% of 1,900 active;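 active = mean PP1 inhibition above a set limit taken from the earlier primary screen, cut at about 15% in these data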
# PP5 inh counter = PP5 phosphatase inhibition by PP1 hits, confirmation, counter-screen for PP1 inhibitor project, biochemical, fluorescence, triplicate; shares compounds with PP1 inh; purified PP5c, OMFP fluorescence; inhibition, % at 6.7 µM; 4% of 1,900 active;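 active = mean PP5 inhibition over triplicate wells above about 9.5% taken from the earlier PP1 screen, limit read from the data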
# * hit, by the source's call; x = no result given. In the library only some 1.5% were active in any assay of this set; here they are far more common.
SMILES,PP1 inh,STK33 inh,DYRK1A inh,HIF act,PP5 inh,PP1 confirm,PP5 inh counter
N#CCCN(C(=S)NC(=O)c1ccco1)c1ccccc1F,-5,0,0,0,-1,x,x
O=C1CC(C(=O)Nc2ccc(Cl)c(Cl)c2)S/C(=N\N=C\c2ccco2)N1 (stereo not drawn),22*,0,-7,0,-1,11,-5
NC1C2CN(c3nc4c(cc3F)c(=O)c(C(=O)O)cn4-c3ccc(F)cc3F)CC12 (stereo not drawn),20*,2,0,0,1,15,-2
CCc1ccc2nc(N3C(=O)C(O)=C(C(=O)c4ccco4)C3c3cccs3)sc2c1 (stereo not drawn),29*,1,6,3,4,24*,1
CC(=O)c1sc2c(c1OC(=O)c1ccc(Cl)cc1Cl)c(=O)n(-c1ccccc1)c(=S)n2-c1ccccc1,38*,-1,2,-3,-1,10,-2
CCOC(=O)c1c(C)[nH]c(C(=O)OCC(=O)NCc2ccc(C)cc2)c1C,19*,0,5,x,1,12,-5
CN(c1ccccc1)S(=O)(=O)c1ccc(C(=O)Nc2nnc(C3=COCCO3)o2)cc1,26*,-1,-2,0,1,15*,2
O=C(CSc1nc2nc(-c3cccs3)cc(C(F)(F)F)c2c(=O)[nH]1)Nc1ccc(F)c(F)c1,39*,0,-3,0,3,30*,2
O=C1CC(=O)N(CCNc2ncc(C(F)(F)F)cc2Cl)C(=O)N1,29*,0,2,0,3,-2,-1
O=C(Cc1ccc(NC(=O)C2CCCN(C(=O)C3CCC3)C2)cc1)Nc1cccc(C(=O)N2CCCCC2)c1 (stereo not drawn),x,x,2,x,x,x,x
COc1ccc(/C=C2\SC(N3CCCCC3)=NC2=O)cc1OC,1,-3,-3,1,2,x,x
O=C(O)c1cc(-c2ccc(Cl)c(Cl)c2)n(-c2ccccc2)n1,58*,0,0,1,1,52*,-5
CCC(C(=O)Nc1cccnc1)n1c(=O)[nH]c2ccccc2c1=O (stereo not drawn),-4,-1,4,0,1,x,x
O=C(CN1C(=O)/C(=C2/SC(=S)N(CCS(=O)(=O)O)C2=O)c2ccccc21)Nc1cccc(C(F)(F)F)c1,x,-4,15,x,x,x,x
COc1ccc2cc(OCC(=O)NNC(=O)Nc3ccc(C(C)=O)cc3)ccc2c1,43*,1,-9,2,1,41*,-2
CCN(CC)CCNC(=O)c1ccc(NC(=O)Cc2ccc(OC)c(S(=O)(=O)N3CCOCC3)c2)cc1,x,x,1,x,x,x,x
CCC(=O)N1C(C(=O)O)CSC1c1ccc(OC)cc1 (stereo not drawn),31*,-1,6,0,-1,-2,-4
O=C1C=C(N2CCN(c3ccccn3)CC2)C(=O)c2c(O)ccc(O)c21,x,x,0,x,x,x,x
O=C(CCN1C(=O)/C(=C\C=C\c2ccccc2)SC1=S)Nc1ccc(C(=O)O)cc1,5,0,-4,2,2,x,x
COc1ccc(OC)c(C(=O)c2coc3ccc(O)c(CN(C)C)c23)c1,-1,-1,-3,-1,3,x,x
Cc1ccc2oc(=O)c(/C=C(\O)c3cccs3)nc2c1,-1,0,x,1,4,x,x
Cc1ccc(/C=N/n2c(-c3ccncc3)n[nH]c2=S)cc1,x,x,8,0,x,x,x
Cc1nc(SC(C(N)=O)c2ccccc2)c(C#N)c(C)c1C (stereo not drawn),-6,0,x,1,1,x,x
O=C(Nc1cccc(C(F)(F)F)c1)c1ccc2nc(-c3ccco3)c(-c3ccco3)nc2c1,32*,-1,-1,-1,1,11,0
Cc1ccc([C@@H]2CC=C(C(=O)O)[C@H](c3ccc(Cl)cc3)N2S(=O)(=O)c2ccc(C)cc2)cc1,11,-2,-11,x,3,x,x
SMILES,PP1 inh,STK33 inh,DYRK1A inh,HIF act,PP5 inh,PP1 confirm,PP5 inh counter
O=C(Nc1ccccc1N1CCCC1)c1cccc(-c2cc3ccccc3oc2=O)c1,18*,1,1,2,0,19*,-1
CCSc1nc2c(cnn2-c2ccc(C)cc2)c(=O)[nH]1,22*,0,-6,0,-10,6,-4
CCCn1c(=O)c(C(=O)Nc2cccc(C)n2)c(O)c2ccccc21,2,-1,1,-1,1,x,x
CCOC(=O)c1ccc(NC(=O)N2CCN(C(=O)C3CCCO3)CC2)cc1 (stereo not drawn),5,0,2,1,1,x,x
CCOC(=O)c1cnc(-n2nc(C)cc2C)nc1NNc1ncc(-c2ccccc2)cn1,23*,-2,x,0,3,22*,-2
CC1CCN(C(=O)CCNS(=O)(=O)c2ccc(Cl)cc2)CC1,-3,1,-2,1,2,x,x
CN(CC(=O)NNC(=O)Cc1ccccc1F)S(=O)(=O)c1ccc(Cl)cc1,-5,x,3,0,-1,x,x
COc1ccc(NC(=O)NNC(=O)c2ccc(-c3ccccc3)cc2)cc1,28*,0,-10,0,-2,22*,-6
C#CCOCCOCCOCCNc1nc(N2CCN(C(=O)[C@H]([C@@H](C)CC)n3cc(CCC(=O)O)nn3)CC2)nc(N2CCN(C(=O)[C@H](CCCCN)n3cc(CCC(=O)O)nn3)CC2)n1,x,x,5,x,x,x,x
CCC1CCCCN1S(=O)(=O)c1ccc(C(=O)Nc2nnc(-c3cccs3)o2)cc1 (stereo not drawn),41*,-1,x,x,3,33*,2
COc1ccc(C2=NN(c3ccccc3)C(c3cn(CCC(=O)O)nc3-c3ccccc3)C2)cc1 (stereo not drawn),24*,1,x,0,2,10,3
COc1ccc(N=Nc2ccc(O)c3ncccc23)cc1,27*,1,2,92*,2,26*,-2
C/C(=C/C(=O)N1CCc2ccccc21)C(=O)O,0,-2,-7,0,0,x,x
CCN(C(=O)COC(=O)CCCOc1ccccc1)c1c(N)n(Cc2ccccc2)c(=O)[nH]c1=O,1,-1,1,x,3,x,x
CCC(C(=O)Oc1c(C(C)C)cccc1C(C)C)c1ccccc1 (stereo not drawn),-1,-3,3,x,-3,x,x
CNC(=O)COC(=O)/C=C/c1c(C)nn(-c2ccccc2)c1C,-4,-2,-5,1,-1,x,x
CNC[C@H](Cc1ccccc1)NC[C@@H](Cc1cccc2ccccc12)NCCc1ccc(C)cc1,20*,3,1,1,6,-6,1
